Reference: PubChem BioAssay (NCI)
Compounds without any hit were thinned out: in the full panel of roughly 83,000, 20% have a hit.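 Compound tested at a single concentration for 48 hours in 96-well plates; a percent growth value below 10 was scored as active.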 Activity calls are given as the source filed them.

Columns and labels:
Assay in all cases: NCI-60 one-dose screen, 48 h (100 = growth as untreated, 0 = no growth, -100 = all killed)
Conditions in all cases: 10 µM unless noted
[1] = tested on: SK-MEL-2 melanoma
[2] = tested on: EKVX NSCLC
[3] = tested on: SN12C renal
[4] = tested on: UO-31 renal
[5] = tested on: ACHN renal
[6] = tested on: CAKI-1 renal
[7] = tested on: A498 renal
[8] = tested on: CCRF-CEM leukemia
[9] = tested on: MOLT-4 leukemia
[10] = tested on: TK-10 renal

Measured: growth

CC(C)Sc1nc(-c2ccc(Br)cc2)c(C#N)c(N2CCCCC2)n1
inactive: [1] 108% | [2] 93.3% | [3] 94.3% | [4] 95.3% | [5] 101% | [6] 95.9% | [7] 83.8% | [8] 95.2% | [9] 110%

C[C@H]1O[C@@H](O[C@H]2[C@@H](O)C[C@H](O[C@H]3[C@@H](O)C[C@H](O[C@H]4CC[C@]5(C)C6C[C@@H](O)[C@]7(C)[C@@H](C8=CC(=O)OC8)CC[C@]7(O)C6CC[C@@H]5C4)O[C@@H]3C)O[C@@H]2C)C[C@H](O)[C@@H]1O (stereo not given in full)
active: [1] -72.8% | [2] -100% | [3] -61.7% | [4] -82.4% | [5] -75.8% | [6] -100% | [7] -33% | [8] -56.6% | [9] -33.7%

CC12CCC3C(=CCc4cc(O)ccc43)C1CCC2=O (stereo not given)
inactive: [1] 119% | [2] 72.3% | [3] 97.5% | [4] 76% | [5] 93.1% | [6] 92.6% | [7] 102% | [8] 95.5% | [9] 85.4%

CC[C@H]1CN2CCc3cc(OC)c(OC)cc3C2C[C@@H]1CC1NCCc2cc(OC)c(OC)cc21 (stereo not given in full)
active: [1] -70.5% | [2] -27.4% | [3] -13.1% | [4] -37.9% | [5] -16.5% | [6] -34.3% | [7] -49.9% | [8] -18% | [9] -13.1%

CCCCN=C(N)c1ccc(OCCSCCOc2ccc(C(N)=NCCCC)cc2)cc1
inactive: [1] 59.9% | [2] 36.8% | [3] 26.3% | [4] 93.5% | [5] 87% | [6] 115% | [7] 57.4% | [8] 72.1%

CCSCC1CC(O)(c2ccccc2)C(c2ccccc2)C(c2ccc(Cl)cc2)O1 (stereo not given)
active: [2] -4.64% | [3] -49.9% | [6] -51.3% | [7] -13.3%
inactive: [1] 16.9% | [4] 11.9% | [5] 22.8% | [8] 13.3%

Cc1onc(-c2ccccc2Cl)c1C(=O)N[C@@H]1C(=O)N2[C@@H]1SC(C)(C)[C@@H]2C(=O)O
inactive: [1] 110% | [2] 104% | [3] 103% | [4] 80.4% | [5] 104% | [6] 96.6% | [7] 114% | [8] 96.6% | [9] 90.5%

O=CN1N=C(c2ccc(Nc3ccnc4cc(Cl)ccc34)cc2)CC1c1ccc(Cl)cc1 (stereo not given)
inactive: [1] 52.1% | [2] 40.5% | [3] 36.1% | [4] 20.6% | [5] 27.9% | [6] 39.4% | [7] 34.6%
active: [8] 6.48% | [9] 7.23%

NS(=O)(=O)c1cc2c(cc1Cl)NC=NS2(=O)=O
inactive: [1] 103% | [2] 107% | [3] 100% | [4] 82.1% | [5] 98.9% | [6] 96.3% | [7] 110% | [8] 97.6% | [9] 103%

CCC(C)C1NC(=O)C(CCNCS(=O)(=O)O)NC(=O)C(NC(=O)C(CCNCS(=O)(=O)O)NC(=O)C(NC(=O)C(CCNCS(=O)(=O)O)NC(=O)CCCCC(C)C)C(C)O)CCNC(=O)C(C(C)O)NC(=O)C(CCNCS(=O)(=O)O)NC(=O)C(CCNCS(=O)(=O)O)NC(=O)C(C(C)CC)NC1=O (stereo not given)
inactive: [1] 39.9% | [2] 83.7% | [3] 63.6% | [4] 75% | [5] 94.5% | [6] 99.4% | [7] 88.8% | [8] 20.7% | [9] 66.4%

Oc1c(Cl)cc(Cl)c(Cl)c1Cc1c(O)c(Cl)cc(Cl)c1Cl
inactive: [5] 18.4% | [9] 11.1%
active: [1] -39.1% | [2] -4.03% | [3] 5.01% | [4] -2.22% | [6] -18.3% | [7] -17.3% | [8] 5.78%

C[N+]1(C)C2CC[C@@H]1CC(OC(=O)C(O)c1ccccc1)C2 (stereo not given in full)
inactive: [1] 150% | [2] 99.4% | [3] 87.3% | [4] 85.3% | [5] 106% | [6] 84.1% | [7] 109% | [8] 93.1% | [9] 126%

O[N+]1=CC=CCC1=S.On1ccccc1=S.[Zn]
active: [1] -67.8% | [2] -84.4% | [3] -82.4% | [4] -97.9% | [5] -91.2% | [6] -85.6% | [7] -83.4% | [8] -34.5% | [9] -36.1%

NC(=O)NC1(C(=O)O)CCCC1
inactive: [1] 108% | [2] 115% | [3] 105% | [4] 101% | [10] 108% | [6] 99.9% | [8] 98.6% | [9] 98.2%

O=C1CSC(c2ccccc2Cl)N1c1nnc(Cn2nnc3ccccc32)o1 (stereo not given)
inactive: [1] 91.7% | [2] 75% | [3] 87.4% | [4] 66.3% | [5] 83.6% | [6] 40.6% | [8] 85.6% | [9] 73.4%

CC(C)CC1NC(=O)C(CCCN)NC(=O)C(C(C)C)NC(=O)C2CCCN2C(=O)C(Cc2ccccc2)NC(=O)C(CC(C)C)NC(=O)C(CCCN)NC(=O)C(C(C)C)NC(=O)C2CCCN2C(=O)C(Cc2ccccc2)NC1=O (stereo not given)
active: [1] -94% | [2] -87.3% | [3] -82.2% | [4] -20% | [5] -19.8% | [6] -14.8% | [7] -70.1% | [8] -59.3% | [9] -51.3%

C/C=C(/C(=C/C)c1ccc(O)cc1)c1ccc(O)cc1
inactive: [1] 44.9% | [2] 35.7% | [3] 42.8% | [4] 38.1% | [5] 38.4% | [6] 42.1% | [7] 31.4% | [8] 17.1% | [9] 34%

O=C(CNc1ccc2c(c1)C(=O)c1ccccc1C2=O)Nc1ccc2c(c1)C(=O)c1ccccc1C2=O
inactive: [7] 27.6%
active: [1] -74.4% | [2] -18.5% | [3] -87% | [4] -96.5% | [5] -94.3% | [6] -80.8% | [8] -11.6% | [9] -36.6%

CC(C)Sc1nc(Cl)c(C#N)c(-c2ccc(F)cc2)n1
inactive: [1] 98.2% | [2] 99.2% | [3] 97.3% | [4] 85.6% | [5] 101% | [6] 104% | [7] 99.9%
active: [8] 6.61% | [9] 7.38%

Nc1ccn(C2O[C@H](CO)[C@@H](O)[C@@H]2O)c(=O)n1 (stereo not given in full)
active: [4] 1.02% | [5] 0.769% | [8] 6.02%
inactive: [1] 88.3% | [2] 91.8% | [3] 37.1% | [6] 12.4% | [7] 66.8% | [9] 13.6%

C[C@H]1c2cccc(O)c2C(O)=C2C(=O)[C@]3(O)C(O)=C(C(N)=O)C(=O)[C@@H](N(C)C)[C@@H]3[C@@H](O)[C@@H]21
inactive: [1] 56.1% | [2] 46.7% | [3] 53.6% | [4] 32.6% | [5] 27.1% | [6] 14% | [7] 59.9% | [8] 39.1% | [9] 51.5%

OC(c1ccccc1)C(NCc1ccccc1)c1ccccc1 (stereo not given)
inactive: [1] 120% | [2] 86% | [3] 104% | [4] 92% | [5] 99.5% | [6] 62.8% | [7] 87.7% | [8] 97.3%

COc1cc(/C=C2\SC(N3CCCCC3)=NC2=O)ccc1OCCCCCCOc1ccc(/C=C2\SC(N3CCCCC3)=NC2=O)cc1OC
active: [1] 2.01% | [6] 4.5% | [7] 7.57% | [8] 1.05% | [9] 7.46%
inactive: [2] 31.4% | [3] 25.3% | [4] 33.5% | [5] 23.1%

COc1cccc2c1C(=O)c1c(O)c3c(c(O)c1C2=O)C[C@@](O)(C(C)=O)C[C@@H]3O[C@H]1C[C@H](N)[C@H](O)[C@H](C)O1
active: [1] -82% | [2] -25% | [3] 4.49% | [4] -64.7% | [5] -23.1% | [6] -29.4% | [7] -72.7% | [8] -25.1% | [9] -17.8%

N#CSCC1CC(O)(c2ccccc2)C(c2ccccc2)C(c2ccc(Cl)cc2)O1 (stereo not given)
active: [1] -42.7% | [2] -40% | [3] -91.9% | [4] -93.1% | [5] -71.6% | [6] -67.1% | [7] 6.8% | [9] -10%
inactive: [8] 10.2%

CSc1nc(Nc2ccc(S(=O)(=O)Nc3ccon3)cc2)c(C#N)c(-c2ccc(Cl)cc2)n1
active: [8] 6.79%
inactive: [1] 99.3% | [2] 98.5% | [3] 108% | [4] 86% | [5] 90.2% | [6] 102% | [7] 93.3%

CCSc1nc(-c2ccco2)n2nc(-c3ccco3)cc2n1
inactive: [1] 129% | [2] 76.1% | [3] 95.8% | [4] 72.4% | [5] 88.8% | [6] 84.3% | [7] 91.7% | [8] 86.7% | [9] 118%

OCCN1CCN(CCCN2c3ccccc3Sc3ccc(C(F)(F)F)cc32)CC1
inactive: [2] 47.2% | [3] 43.6% | [4] 32.5% | [6] 25.7% | [8] 29.7%
active: [1] 8.96% | [10] 4.29% | [9] -16%
